Data taken from PubChem BioAssay AID1159580 (chemical genetic matrix, 2015).
In all, about 5,500 compounds went through this assay and about 2,000 (36%) were called active. Not shown: some 18% with an inconclusive outcome. The list shows a part of the results. Unmarked numbers belong to inactive results. Cut-off read from the data, not from the text of the source: active = normalized growth mostly below about 0.91 (no sharp cut-off); inconclusive = no clear call, values can overlap the other calls; inactive = mostly above about 0.92.

Test: chemical genetic growth profiling, strain panel (AID 1159580);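 note: tested at 20 µM; growth read once vehicle control cultures reached saturation at 30 °C; 1 = growth at the plate median or of vehicle wells; lower values mean less growth of the strain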
Conditions: growth OD

Question: With `C[C@]12CCC3c4ccc(OC(=O)CCC(=O)O)cc4CCC3C1CCC2=O` (stereo partly specified) as the compound, how does the normalized growth (S. cerevisiae deletion strains, locus YAL013W, strain DEP1, hits give low values) read?
Answer: Its normalized growth is 0.981.

Question: What about the normalized growth (S. cerevisiae deletion strains, locus YBR021W, strain FUR4, hits give low values) of the same compound?
Answer: The normalized growth was 0.85.

Question: What about the normalized growth (S. cerevisiae deletion strains, locus YBR229C, strain ROT2, hits give low values) of the same compound?
Answer: Its normalized growth is 1.01.

Question: And the normalized growth (S. cerevisiae deletion strains, locus YCL029C, strain bik1, hits give low values)?
Answer: Its normalized growth is 0.97.

Question: And the normalized growth (S. cerevisiae deletion strains, locus YDL035C, strain GPR1, hits give low values)?
Answer: Its normalized growth is 0.871.

Question: What about the normalized growth (S. cerevisiae deletion strains, locus YDL074C, strain BRE1, hits give low values) of the same compound?
Answer: Its normalized growth is 0.872.

Question: And the normalized growth (S. cerevisiae deletion strains, locus YDL101C, strain DUN1, hits give low values)?
Answer: Its normalized growth is 0.999.

Question: What about the normalized growth (S. cerevisiae deletion strains, locus YDL134C, strain PPH21, hits give low values) of the same compound?
Answer: Its normalized growth is 1.

Question: What about the normalized growth (S. cerevisiae deletion strains, locus YDL185W, strain tfp1, hits give low values) of the same compound?
Answer: The normalized growth was 0.951.

Question: And the normalized growth (S. cerevisiae deletion strains, locus YDL192W, strain arf1, hits give low values)?
Answer: Its normalized growth is 0.916 (active).

Question: What about the normalized growth (S. cerevisiae deletion strains, locus YDR101C, strain arx1, hits give low values) of the same compound?
Answer: The normalized growth was 0.984.

Question: What about the normalized growth (S. cerevisiae deletion strains, locus YDR150W, strain NUM1, hits give low values) of the same compound?
Answer: The normalized growth was 0.998.

Question: What about the normalized growth (S. cerevisiae deletion strains, locus YDR162C, strain NBP2, hits give low values) of the same compound?
Answer: The normalized growth was 0.785 (active).

Question: And the normalized growth (S. cerevisiae deletion strains, locus YDR318W, strain mcm21, hits give low values)?
Answer: Its normalized growth is 0.926.

Question: What about the normalized growth (S. cerevisiae deletion strains, locus YDR388W, hits give low values) of the same compound?
Answer: The normalized growth was 0.98.

Question: What about the normalized growth (S. cerevisiae deletion strains, locus YDR502C, strain sam2, hits give low values) of the same compound?
Answer: The normalized growth was 0.933.

Question: And the normalized growth (S. cerevisiae deletion strains, locus YEL061C, strain CIN8, hits give low values)?
Answer: Its normalized growth is 1.

Question: And the normalized growth (S. cerevisiae deletion strains, locus YER110C, hits give low values)?
Answer: Its normalized growth is 0.965.

Question: And the normalized growth (S. cerevisiae deletion strains, locus YER155C, strain BEM2, hits give low values)?
Answer: Its normalized growth is 1.01.

Question: What about the normalized growth (S. cerevisiae deletion strains, locus YER167W, strain BCK2, hits give low values) of the same compound?
Answer: The normalized growth was 0.944.

Question: What about the normalized growth (S. cerevisiae deletion strains, locus YGL078C, strain dbp3, hits give low values) of the same compound?
Answer: Its normalized growth is 1.

Question: What about the normalized growth (S. cerevisiae deletion strains, locus YGL086W, strain mad1, hits give low values) of the same compound?
Answer: Its normalized growth is 0.922 (active).

Question: And the normalized growth (S. cerevisiae deletion strains, locus YGL248W, strain PDE1, hits give low values)?
Answer: Its normalized growth is 1.01.

Question: And the normalized growth (S. cerevisiae deletion strains, locus YGR078C, strain PAC10, hits give low values)?
Answer: The normalized growth was 0.949.

Question: What about the normalized growth (S. cerevisiae deletion strains, locus YGR135W, strain pre9, hits give low values) of the same compound?
Answer: Its normalized growth is 0.936.

Question: What about the normalized growth (S. cerevisiae deletion strains, locus YGR229C, strain SMI1, hits give low values) of the same compound?
Answer: The normalized growth was 1.03.

Question: What about the normalized growth (S. cerevisiae deletion strains, locus YGR252W, strain gcn5, hits give low values) of the same compound?
Answer: The normalized growth was 0.783.

Question: And the normalized growth (S. cerevisiae deletion strains, locus YHR030C, strain SLT2, hits give low values)?
Answer: Its normalized growth is 1.

Question: What about the normalized growth (S. cerevisiae deletion strains, locus YHR079C, strain IRE1 (second series), hits give low values) of the same compound?
Answer: The normalized growth was 0.99.

Question: What about the normalized growth (S. cerevisiae deletion strains, locus YHR094C, strain hxt1, hits give low values) of the same compound?
Answer: The normalized growth was 0.993.

Question: And the normalized growth (S. cerevisiae deletion strains, locus YHR129C, strain ARP1, hits give low values)?
Answer: The normalized growth was 0.996.

Question: And the normalized growth (S. cerevisiae deletion strains, locus YHR200W, strain rpn10, hits give low values)?
Answer: Its normalized growth is 0.955.

Question: What about the normalized growth (S. cerevisiae deletion strains, locus YIL066C, strain RNR3, hits give low values) of the same compound?
Answer: Its normalized growth is 0.879.

Question: And the normalized growth (S. cerevisiae deletion strains, locus YIL073C, strain SPO22, hits give low values)?
Answer: Its normalized growth is 0.806.

Question: What about the normalized growth (S. cerevisiae deletion strains, locus YIL125W, strain kgd1, hits give low values) of the same compound?
Answer: Its normalized growth is 0.992.

Question: And the normalized growth (S. cerevisiae deletion strains, locus YIR030C, strain dcg1, hits give low values)?
Answer: The normalized growth was 0.996.

Question: What about the normalized growth (S. cerevisiae deletion strains, locus YJL095W, strain BCK1, hits give low values) of the same compound?
Answer: Its normalized growth is 0.946.

Question: What about the normalized growth (S. cerevisiae deletion strains, locus YJL134W, strain LCB3, hits give low values) of the same compound?
Answer: The normalized growth was 1.01.

Question: And the normalized growth (S. cerevisiae deletion strains, locus YJL168C, strain set2, hits give low values)?
Answer: The normalized growth was 1.

Question: And the normalized growth (S. cerevisiae deletion strains, locus YJL187C, strain SWE1 (second series), hits give low values)?
Answer: The normalized growth was 0.974.

Question: And the normalized growth (S. cerevisiae deletion strains, locus YJR043C, strain POL32, hits give low values)?
Answer: The normalized growth was 0.911.

Question: And the normalized growth (S. cerevisiae deletion strains, locus YJR075W, strain HOC1, hits give low values)?
Answer: The normalized growth was 0.968.

Question: And the normalized growth (S. cerevisiae deletion strains, locus YKL009W, strain mrt4, hits give low values)?
Answer: Its normalized growth is 0.884.

Question: What about the normalized growth (S. cerevisiae deletion strains, locus YKL068W, hits give low values) of the same compound?
Answer: The normalized growth was 1.

Question: What about the normalized growth (S. cerevisiae deletion strains, locus YKL085W, strain MDH1 (second series), hits give low values) of the same compound?
Answer: Its normalized growth is 1.01.

Question: What about the normalized growth (S. cerevisiae deletion strains, locus YKL085W, strain MDH1, hits give low values) of the same compound?
Answer: The normalized growth was 1.01.

Question: And the normalized growth (S. cerevisiae deletion strains, locus YKL190W, strain CNB1, hits give low values)?
Answer: The normalized growth was 0.991.

Question: And the normalized growth (S. cerevisiae deletion strains, locus YKR001C, strain vps1, hits give low values)?
Answer: The normalized growth was 0.836 (active).

Question: And the normalized growth (S. cerevisiae deletion strains, locus YLR039C, strain RIC1, hits give low values)?
Answer: The normalized growth was 0.578 (active).

Question: And the normalized growth (S. cerevisiae deletion strains, locus YLR058C, strain SHM2, hits give low values)?
Answer: Its normalized growth is 0.985.

Question: And the normalized growth (S. cerevisiae deletion strains, locus YLR102C, strain apc9, hits give low values)?
Answer: Its normalized growth is 1.01.

Question: And the normalized growth (S. cerevisiae deletion strains, locus YLR262C, strain YPT6, hits give low values)?
Answer: The normalized growth was 0.559 (active).

Question: What about the normalized growth (S. cerevisiae deletion strains, locus YLR268W, strain sec22, hits give low values) of the same compound?
Answer: The normalized growth was 0.976.

Question: What about the normalized growth (S. cerevisiae deletion strains, locus YLR330W, strain CHS5, hits give low values) of the same compound?
Answer: Its normalized growth is 0.986.

Question: And the normalized growth (S. cerevisiae deletion strains, locus YLR342W, strain FKS1 (second series), hits give low values)?
Answer: The normalized growth was 0.81.

Question: And the normalized growth (S. cerevisiae deletion strains, locus YLR371W, strain rom2, hits give low values)?
Answer: The normalized growth was 0.97.

Question: And the normalized growth (S. cerevisiae deletion strains, locus YLR418C, strain cdc73, hits give low values)?
Answer: Its normalized growth is 0.914.

Question: What about the normalized growth (S. cerevisiae deletion strains, locus YML016C, strain PPZ1, hits give low values) of the same compound?
Answer: The normalized growth was 0.985.

Question: And the normalized growth (S. cerevisiae deletion strains, locus YML032C, strain rad52, hits give low values)?
Answer: Its normalized growth is 0.903 (active).

Question: What about the normalized growth (S. cerevisiae deletion strains, locus YML124C, strain tub3, hits give low values) of the same compound?
Answer: The normalized growth was 1.

Question: And the normalized growth (S. cerevisiae deletion strains, locus YMR078C, strain ctf18, hits give low values)?
Answer: Its normalized growth is 0.965.

Question: And the normalized growth (S. cerevisiae deletion strains, locus YMR223W, strain ubp8, hits give low values)?
Answer: Its normalized growth is 0.914.

Question: What about the normalized growth (S. cerevisiae deletion strains, locus YMR263W, strain SAP30, hits give low values) of the same compound?
Answer: Its normalized growth is 0.971.

Question: What about the normalized growth (S. cerevisiae deletion strains, locus YMR307W, strain GAS1, hits give low values) of the same compound?
Answer: Its normalized growth is 0.91.

Question: What about the normalized growth (S. cerevisiae deletion strains, locus YNL067W, strain RPL9B, hits give low values) of the same compound?
Answer: The normalized growth was 0.944.

Question: What about the normalized growth (S. cerevisiae deletion strains, locus YNL128W, strain TEP1, hits give low values) of the same compound?
Answer: Its normalized growth is 0.995.

Question: What about the normalized growth (S. cerevisiae deletion strains, locus YNL153C, strain GIM3, hits give low values) of the same compound?
Answer: The normalized growth was 1.

Question: What about the normalized growth (S. cerevisiae deletion strains, locus YNL233W, strain BNI4, hits give low values) of the same compound?
Answer: The normalized growth was 0.989.

Question: What about the normalized growth (S. cerevisiae deletion strains, locus YNL250W, strain rad50, hits give low values) of the same compound?
Answer: Its normalized growth is 0.952.

Question: What about the normalized growth (S. cerevisiae deletion strains, locus YNL271C, strain bni1, hits give low values) of the same compound?
Answer: The normalized growth was 0.964.

Question: And the normalized growth (S. cerevisiae deletion strains, locus YNL298W, strain CLA4, hits give low values)?
Answer: Its normalized growth is 0.886 (active).

Question: What about the normalized growth (S. cerevisiae deletion strains, locus YNL307C, strain MCK1, hits give low values) of the same compound?
Answer: The normalized growth was 0.765 (active).

Question: What about the normalized growth (S. cerevisiae deletion strains, locus YNL322C, strain KRE1, hits give low values) of the same compound?
Answer: The normalized growth was 0.992.

Question: What about the normalized growth (S. cerevisiae deletion strains, locus YNR052C, strain pop2, hits give low values) of the same compound?
Answer: Its normalized growth is 0.873 (active).

Question: And the normalized growth (S. cerevisiae deletion strains, locus YOL006C, strain TOP1, hits give low values)?
Answer: Its normalized growth is 0.787.

Question: What about the normalized growth (S. cerevisiae deletion strains, locus YOL012C, strain htz1) of the same compound?
Answer: The normalized growth was 1.6.

Question: And the normalized growth (S. cerevisiae deletion strains, locus YOL147C, strain pex11, hits give low values)?
Answer: Its normalized growth is 0.978.

Question: And the normalized growth (S. cerevisiae deletion strains, locus YOR061W, strain CKA2, hits give low values)?
Answer: The normalized growth was 0.993.

Question: What about the normalized growth (S. cerevisiae deletion strains, locus YOR069W, strain VPS5, hits give low values) of the same compound?
Answer: Its normalized growth is 1.

Question: And the normalized growth (S. cerevisiae deletion strains, locus YOR136W, strain idh2, hits give low values)?
Answer: The normalized growth was 0.995.

Question: And the normalized growth (S. cerevisiae deletion strains, locus YOR144C, strain elg1, hits give low values)?
Answer: The normalized growth was 0.986.

Question: What about the normalized growth (S. cerevisiae deletion strains, locus YOR184W, strain ser1, hits give low values) of the same compound?
Answer: The normalized growth was 0.675 (active).

Question: What about the normalized growth (S. cerevisiae deletion strains, locus YOR316C, strain cot1, hits give low values) of the same compound?
Answer: Its normalized growth is 0.997.

Question: And the normalized growth (S. cerevisiae deletion strains, locus YPL055C, strain LGE1, hits give low values)?
Answer: Its normalized growth is 0.874.

Question: What about the normalized growth (S. cerevisiae deletion strains, locus YPL241C, strain CIN2, hits give low values) of the same compound?
Answer: Its normalized growth is 1.

Question: And the normalized growth (S. cerevisiae deletion strains, locus YPR119W, strain clb2, hits give low values)?
Answer: Its normalized growth is 1.01.

Question: And the normalized growth (S. cerevisiae deletion strains, locus YPR141C, strain kar3, hits give low values)?
Answer: Its normalized growth is 0.997.

Question: And the normalized growth (S. cerevisiae deletion strains, locus YPR163C, strain tif3, hits give low values)?
Answer: Its normalized growth is 0.961.

Question: What about the normalized growth (S. cerevisiae deletion strains, locus YPR167C, strain met16, hits give low values) of the same compound?
Answer: Its normalized growth is 0.998.

Question: What about the normalized growth (S. cerevisiae deletion strains, strain wtn01, hits give low values) of the same compound?
Answer: Its normalized growth is 0.929.

Question: And the normalized growth (S. cerevisiae strains, strain wild type, hits give low values)?
Answer: Its normalized growth is 0.95.
